Results taken from PubChem BioAssay.
Several values for one entry are separate records, joined by “and”; a condition that tells them apart may be missing. Equal values may be shown once. Records with an inconclusive call do not appear. Activity calls are given as the source filed them. Unless noted, the limit is not given here; nearly all actives have AC50 up to about 26 µM.

Legend:
[1] = viability loss in pontine glioma line – cell-based, SU-DIPG-XVII, MIPE5.0, CellTiter-Glo, qHTS, dose response (AID 1347060); conditions: CellTiter-Glo ATP luminescence;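 as to AC50: cells exposed to compound for 48 hours before viability readout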
[2] = viability loss in pontine glioma line – cell-based, SU-DIPG-XIII, MIPE4.0, CellTiter-Glo, qHTS, dose response (AID 1347061; cut-off not given, nearly all actives have AC50 up to about 37 µM;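 also: cells exposed to compound for 48 hours before readout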); conditions: CellTiter-Glo ATP luminescence
[3] = viability loss in pontine glioma line – cell-based, JHH-DIPG-1, MIPE4.0, CellTiter-Glo, qHTS, dose response (AID 1347062; cut-off not given, nearly all actives have AC50 up to about 27 µM;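 as to AC50: cells exposed to compound for two days before readout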); conditions: JHH-DIPG-1 viability, CellTiter-Glo ATP luminescence
[4] = viability loss in pontine glioma line – cell-based, SU-DIPG-IV, MIPE4.0, CellTiter-Glo, qHTS, dose response (AID 1347063; cut-off not given, nearly all actives have AC50 up to about 30 µM;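 also: compound exposure lasted 48 hours before the viability readout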); conditions: CellTiter-Glo ATP luminescence
[5] = viability loss in pontine glioma line – cell-based, SU-DIPG-XIII, MIPE5.0, CellTiter-Glo, qHTS, dose response (AID 1347064; cut-off not given, nearly all actives have AC50 up to about 23 µM;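 as to AC50: cells exposed to compound for 48 hours before the viability read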); conditions: CellTiter-Glo ATP luminescence
[6] = viability loss in pontine glioma line – cell-based, SU-DIPG-XXV, MIPE5.0, CellTiter-Glo, qHTS, dose response (AID 1347065); conditions: CellTiter-Glo ATP luminescence;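 also: cells exposed to compound for 48 hours before ATP readout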
[7] = growth inhibition of DIPG cells – cell-based, MIPE4.0 library, CellTiter-Glo luminescence, qHTS (AID 1347066; cut-off not given, nearly all actives have AC50 up to about 30 µM;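 also: cells exposed to compound for 48 hours before readout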); conditions: SU-DIPG-VI viability, CellTiter-Glo ATP luminescence
[8] = JHH-DIPG-1 glioma cell viability, MIPE5.0 library, CellTiter-Glo luminescence, qHTS (AID 1347067); conditions: JHH-DIPG-1 glioma viability, CellTiter-Glo ATP luminescence;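 also: cells exposed to compound for 48 hours before readout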
[9] = growth inhibition of DIPG cells – cell-based, MIPE5.0 library, qHTS (AID 1347068; cut-off not given, nearly all actives have IC50 up to about 30 µM;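 as to IC50: cells exposed to compound for 48 hours before viability readout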); conditions: SU-DIPG-XXV viability
[10] = viability loss with induced miR-34 in A549 – imaging, A549 dox-inducible miR-34, nuclei and caspase counts, primary screen (AID 1347080;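 active = compounds whose cell count with miR-34 switched on is under 0.7 times the count with it off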); conditions: A549 miR-34 inducible, Hoechst nuclei count, 48 h
[11] = compounds altering HSF1 focus formation in cells – imaging, Selleck Cancer Library (AID 1347162; in the data active = plate-normalised HSF1 focus index below about 0.46); conditions: human cells, HSF1 nuclear foci imaging, at 10 µM; SSMD: measured here: HSF1 foci SSMD mean; cell count: measured here: cell number; plate-normalised HSF1 focus index: stronger effect = lower value
[12] = MELAS cybrid and Rieske KO viability enhancers – cell-based, MELAS cybrids, Rieske KO mouse fibroblasts, CellTiter-Glo, primary screen (AID 1508586;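 active = mean z-score across replicates of 1.96 or higher in either the MELAS or the Rieske mutant cell line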;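 also: z relative to plate mean and SD of compound and empty wells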); conditions: low glucose
[13] = galactose survival enhancers in mitochondrial complex I cybrids – cell-based, galactose medium, ATP luminescence, primary screen (AID 1645843;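 active = z-score of at least 1.8 in each of two replicates, scored against plate mean and spread of sample wells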;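 also: positive z means more ATP and so rescue of galactose-driven cybrid death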); conditions: complex I mutant cybrid cells, 72 h, stronger effect = higher value
[14] = stronger effect = lower value, cell number ratio, induced over uninduced
[15] = measured here: relative caspase fold change +Dox/-Dox
[16] = measured here: total cells with miR-34 induction, stronger effect = lower value
[17] = measured here: total cells without miR-34 induction
[18] = MELAS cybrid survival, CellTiter-Glo 48 h, stronger effect = higher value
[19] = Rieske KO mouse fibroblast survival, CellTiter-Glo 72 h

COc1cc2nc(N3CCCN(C)CC3)nc(NC3CCN(Cc4ccccc4)CC3)c2cc1OC
672 and 5080 and 2320: cell count [10, 16]
760 and 4890 and 2300: cell count [10, 17]
6820: cell count [11]
inactive: fold change [10, 14] 0.884 and 1.04 and 1.01 | plate-normalised HSF1 focus index [11] 1.1 | z-score [12, 18] -0.436 | z-score [13] -1.38
-1.67: z-score [12, 19]
1.64: SSMD [11]
1.51 and 1.3 and 0.404: fold change [10, 15]
active: AC50 [1] 10.5 µM | AC50 [2] 26.4 µM | AC50 [3] 7.43 µM | AC50 [4] 10.5 µM | AC50 [5] 13.2 µM | AC50 [6] 10.5 µM | AC50 [7] 9.35 µM | AC50 [8] 13.2 µM | IC50 [9] 11.8 µM

C[C@H](O)[C@@H]1C(=O)N2C(C(=O)O)=C(S[C@@H]3CN[C@H](CNS(N)(=O)=O)C3)[C@@H](C)[C@@H]12
inactive: outcome [1] | outcome [2] | outcome [3] | outcome [4] | outcome [5] | outcome [6] | outcome [7] | outcome [8] | outcome [9]

C=CCNC1=C2C[C@@H](C)C[C@H](OC)[C@H](O)[C@@H](C)/C=C(\C)[C@H](OC(N)=O)[C@@H](OC)/C=C\C=C(/C)C(=O)NC(=CC1=O)C2=O
inactive: outcome [5] | fold change [10, 14] 1.02
1900: cell count [10, 17]
active: AC50 [1] 1.18 µM | AC50 [2] 1.05 µM | AC50 [3] 2.64 µM | AC50 [4] 0.118 µM | AC50 [6] 7.42 µM | AC50 [7] 14.8 µM | AC50 [8] 0.934 µM | IC50 [9] 10.5 µM
1940: cell count [10, 16]
1.33: fold change [10, 15]

CCOC(=O)/C=C/[C@H](C[C@@H]1CCNC1=O)NC(=O)[C@@H](CC(=O)[C@@H](NC(=O)c1cc(C)on1)C(C)C)Cc1ccc(F)cc1
inactive: outcome [1] | outcome [2] | outcome [3] | outcome [4] | outcome [5] | outcome [6] | outcome [7] | outcome [8] | outcome [9]

O=C(O)[C@@H](c1ccc(OCc2ccc3ccccc3n2)cc1)C1CCCC1
inactive: outcome [1] | outcome [2] | outcome [3] | outcome [4] | outcome [5] | outcome [6] | outcome [7] | outcome [8] | outcome [9]

COc1ccc2c(OCc3nnc4ccc(-c5ccccc5)nn34)ccnc2c1
inactive: outcome [1] | outcome [2] | outcome [3] | outcome [4] | outcome [5] | outcome [6] | outcome [7] | outcome [8] | outcome [9]

CC1(C)SCCN(S(=O)(=O)c2ccc(OCC#CCO)cc2)[C@H]1C(=O)NO
inactive: outcome [1] | outcome [2] | outcome [3] | outcome [4] | outcome [5] | outcome [6] | outcome [7] | outcome [8] | outcome [9]

C=C(C)[C@@H]1CC[C@]2(C)CC[C@]3(C)[C@H](CC[C@@H]4[C@@]5(C)CC[C@H](O)C(C)(C)[C@@H]5CC[C@]43C)[C@@H]12
inactive: outcome [1] | outcome [2] | outcome [3] | outcome [4] | outcome [5] | outcome [6] | outcome [7] | outcome [8] | outcome [9]

COc1cc2nc(-c3ccc(N4CCN(C)CC4)cc3)nc(NCCN3CCOCC3)c2cc1OC
inactive: outcome [9]
active: AC50 [1] 14.8 µM | AC50 [2] 0.332 µM | AC50 [3] 0.332 µM | AC50 [4] 0.132 µM | AC50 [5] 9.34 µM | AC50 [6] 8.33 µM | AC50 [7] 0.118 µM | AC50 [8] 16.6 µM

Cn1cc(C[C@@H](N)C(=O)O)c2ccccc21
inactive: outcome [1] | outcome [2] | outcome [3] | outcome [4] | outcome [5] | outcome [6] | outcome [7] | outcome [8] | outcome [9]

CC(C)(O)[C@H]1CC[C@@](C)([C@H]2[C@@H](O)C[C@@]3(C)[C@@H]4C[C@H](O[C@@H]5O[C@H](CO)[C@@H](O)[C@H](O)[C@H]5O)[C@H]5C(C)(C)[C@@H](O[C@@H]6OC[C@@H](O)[C@H](O)[C@H]6O)CC[C@@]56C[C@@]46CC[C@]23C)O1
inactive: outcome [1] | outcome [2] | outcome [3] | outcome [4] | outcome [5] | outcome [6] | outcome [7] | outcome [8] | outcome [9]

CC(C)[C@H](O)C(=O)N[C@@H](C)C(=O)N[C@@H]1C(=O)N(C)CCc2ccccc21
inactive: outcome [1] | outcome [2] | outcome [3] | outcome [4] | outcome [5] | outcome [6] | outcome [7] | outcome [8] | outcome [9]

O=C(Nc1ccccc1Br)N[C@@H]1CCN(c2ccc(C(F)(F)F)cn2)C1
inactive: outcome [1] | outcome [2] | outcome [3] | outcome [4] | outcome [5] | outcome [6] | outcome [7] | outcome [8] | outcome [9]

O=c1c(-c2ccc(O)cc2)coc2cc(O[C@@H]3O[C@H](CO)[C@@H](O)[C@H](O)[C@H]3O)ccc12
inactive: outcome [1] | outcome [2] | outcome [3] | outcome [4] | outcome [5] | outcome [6] | outcome [7] | outcome [8] | outcome [9]

O=C(NCCS(=O)(=O)c1ccc(C(F)(F)F)cn1)c1ccc(Cl)cc1
inactive: outcome [1] | outcome [2] | outcome [3] | outcome [4] | outcome [5] | outcome [6] | outcome [7] | outcome [8] | outcome [9] | fold change [10, 14] 0.87 | plate-normalised HSF1 focus index [11] 1.2 | z-score [12, 18] -0.369
3.34: SSMD [11]
7080: cell count [11]
7940: cell count [10, 16]
9120: cell count [10, 17]
0.351: fold change [10, 15]
0.00298: z-score [12, 19]

CC[C@@H](C)[C@H](NC(=O)[C@H](CC1CCCCC1)NC(=O)c1ccno1)C(=O)N1CCC2(CCc3ccccc32)CC1
inactive: outcome [1] | outcome [2] | outcome [3] | outcome [4] | outcome [5] | outcome [7] | outcome [8] | outcome [9]
active: AC50 [6] 11.8 µM
